Bioassay records as filed in PubChem.
Only some compounds are listed: those with a hit (about 10% of all), similar ones and a draw of the others.
BAZ2B inh = qHTS Assay for Inhibitors of BAZ2B | Bromodomain adjacent to zinc finger domain protein 2B (Homo sapiens), Q9UIF8 | AlphaScreen BAZ2B-H3K14Ac peptide displacement | Potency, µM (top dose mostly 114 µM), inactives show at the highest dose activity change, negative = inhibition, hits mostly inhibitors | 360,000 tested, 4.4% active; further: potency means the concentration at half of the fitted maximal effect; on the % scale 0 is the no-effect control and ±100 the full control effect; nearly all actives have a fitted effect of over 60% in size
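AlphaScreen displacement of biotin-H3(5-23)K14Ac peptide (50 nM final) from BAZ2B (50 nM final) in PBS pH 7.4, 0.01% Tween-20; complex preformed 30 min RT, then compounds (top 110 uM) 30 min RT, beads 20 min dark.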
HP1b binding inh = HTS for Inhibitors of HP1-beta Chromodomain Interactions with Methylated Histone Tails | AID 540317, 2011 | Chromobox protein homolog 1 (Homo sapiens), P83916 | Potency, µM (top dose mostly 114 µM), for inactives: at the highest dose activity change, negative = inhibition, most hits filed as inhibitors | AlphaScreen HP1-beta / biotin-H3K9me3 peptide binding | 390,000 tested, 0.56% active; further: potency means the concentration at half of the fitted maximal effect; nearly all actives have a fitted effect of over 70% in size
Target sequence (P83916 whole entry, looked up): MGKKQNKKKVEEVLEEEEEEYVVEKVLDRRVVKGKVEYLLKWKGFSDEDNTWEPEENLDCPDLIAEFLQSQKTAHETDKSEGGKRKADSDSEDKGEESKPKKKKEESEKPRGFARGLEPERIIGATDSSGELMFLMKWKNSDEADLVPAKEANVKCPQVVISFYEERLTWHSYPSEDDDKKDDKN
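AlphaScreen: HP1-beta (50 nM) preformed 30 min with biotin-H3(1-18)K9me3 peptide (50 nM) in PBS pH 7.4, 0.01% Tween-20. Compound added for 30 min at RT, then streptavidin donor/nickel chelate acceptor beads (10 ug/mL) for 30 min.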
G9a block = qHTS Assay for Inhibitors of Histone Lysine Methyltransferase G9a; Histone-lysine N-methyltransferase EHMT2 (Homo sapiens), Q96KQ7; G9a H3K9 monomethylation, AlphaScreen, 2 h; Potency, µM (titrated, usually from 102 µM), for the others: at the top dose activity, negative = inhibition, hits mostly inhibitors; 350,000 tested, 8.8% active; AID 504332, 2011; further: potency means the concentration at half of the fitted maximal effect; on the % scale 0 is the no-effect control and ±100 the full control effect; nearly all actives have a fitted effect of over 75% in size
Target sequence (Q96KQ7 913-1193 limits assumed): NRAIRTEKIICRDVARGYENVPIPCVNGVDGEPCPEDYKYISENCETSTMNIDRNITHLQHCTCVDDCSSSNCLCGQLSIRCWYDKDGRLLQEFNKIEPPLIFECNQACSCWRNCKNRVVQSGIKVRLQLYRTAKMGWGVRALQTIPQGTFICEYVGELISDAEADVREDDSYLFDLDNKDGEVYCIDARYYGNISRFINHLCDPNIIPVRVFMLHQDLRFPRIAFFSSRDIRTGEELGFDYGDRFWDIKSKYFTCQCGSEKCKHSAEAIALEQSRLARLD
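Enzyme 20 nM + cpd, 15 min RT; add b-H3K9 pep 500 nM / SAM 20 uM; 2 h RT; anti-H3K9me1 Ab 0.5 ug/mL + SA donor / anti-rabbit acceptor beads 20 ug/mL each, 10 min; AlphaScreen read.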
Six1-Eya2 blk = qHTS Assay for Inhibitors of the Six1/Eya2 Interaction; 360,000 tested, 0.56% active; Homeobox protein SIX1 (Homo sapiens) + Protein phosphatase EYA2 (Homo sapiens), …; AID 651725, 2012; AlphaScreen GST-Six1/His-Eya2 binding, biochemical; hits give low values; activity change, % (no concentration beside the values); in the data active means activity change below about -65%; inconclusive means mostly about -30% to -63%; further: on the % scale 0 is the no-effect control and ±100 the full control effect
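GST-Six1 + His-Eya2 (5X stock: 250/500 nM); Tris pH 8.0, 300 mM NaCl, 0.05% BSA, 0.02% Tween 20; GSH donor/Ni acceptor beads; 1 h 37 °C dark; AlphaScreen readout.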
JMJD2A Tudor inh = qHTS Assay for Inhibitors of JMJD2A-Tudor Domain; Potency, µM (doses to about 114 µM), for inactives: top-dose activity change, negative = inhibition, most hits filed as inhibitors; Lysine-specific demethylase 4A (Homo sapiens), O75164; 390,000 tested, 4.4% active; AlphaScreen JMJD2A-Tudor / H3K4me3 peptide binding; further: potency means the concentration at half of the fitted maximal effect; on the % scale 0 is the no-effect control and ±100 the full control effect; nearly all actives have a fitted effect of over 50% in size
CtBP-E1A inh = qHTS Assay for Inhibitors of the CtBP/E1A Interaction; CtBP / adenovirus E1A interaction (AlphaScreen); AlphaScreen GST-E1A/His-CtBP binding, 1536-well; hits give low values; activity change, % (test concentration not listed); 340,000 tested, 0.49% active; in the data active means activity change below about -65%; inconclusive means mostly about -30% to -63%; further: on the % scale 0 is the no-effect control and ±100 the full control effect
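Homogeneous bead-based format: GST-tagged E1A captured on glutathione donor beads, His-tagged CtBP on nickel acceptor beads; compounds precede bead addition by 2 h at 37 °C.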
Active calls of the source: *; ? = inconclusive; · = no result shown; ! = repeats disagree; [ ] = dose if it differs, or a comment. Unless noted, the call rests on the fitted dose curve; in most records, active means well fitted inhibition curve with a large enough effect; inconclusive means small, poorly fitted or top-dose-only effect; inactive means no such curve, though single readings can be large or run the other way.

SMILES | BAZ2B inh | HP1b binding inh | G9a block | Six1-Eya2 blk | JMJD2A Tudor inh | CtBP-E1A inh
CC(C)c1ccccc1OCC(=O)Nc1ccc2[nH]ncc2c1 | 0% | 29% | 71µM* | -6 | -31% | -3
COc1ccc(OC)c(N2Cc3ccccc3C2)c1 | 3% | 7% | 7.9µM* | 0 | ? | -11
Cc1ccc(NC(=S)N(CCCN2CCOCC2)Cc2ccco2)cc1Cl | -38% | -10% | -15% | -8 | -31% | 1
CN(C)S(=O)(=O)c1ccc2c(c1)/C(=C/c1cc3c([nH]1)CCCC3)C(=O)N2 | 2% | 29% | 11µM*! | -2 | -30% | -1
Cc1sc(N)c(C(=O)c2ccccc2Cl)c1C | 45µM* | ? | 17%[12.7 µM] | -11 | ? | -12
CC1CCCN(S(=O)(=O)c2ccc(NC(=O)CCN3C(=O)c4ccccc4C3=O)cc2)C1 (centres undefined) | 9% | 8% | -2% | 3 | -6% | -3
CSCCC(NS(=O)(=O)c1ccccc1F)C(=O)N1CCCCCCC1 (centres undefined) | -6% | 10% | 1% | -2 | -15% | 13
CCCC1=Nc2cc(C(=O)NCc3ccccc3)ccc2Sc2ccccc21 | -27% | 14% | -31%[59 µM] | · | -26% | ·
C/C=C/c1ccc(OCCNCc2ccccc2)c(OC)c1 | 56µM* | ? | ? | 0 | -18% | -1
CC(OC(=O)c1cc(=O)c2cc(Cl)ccc2o1)C(=O)N1CCCC1 (centres undefined) | -2% | 23% | -40% | -2 | 4% | 2
CC(C)CC(=O)Nc1c(C(=O)N2CCN(c3ccccc3F)CC2)oc2ccccc12 | ? | 12% | -29%[59 µM] | · | ? | ·
COc1cc(OC)c(NS(=O)(=O)c2coc(C(N)=O)c2)cc1Cl | -6% | 36% | 71µM* | 0 | -30% | -2
CCCNC(=O)C1(C)CCCN(CCC(=O)c2ccccc2)C1 (centres undefined) | · | · | · | 19 | · | 3
CC(C)Oc1ccc(C(=O)Nc2ccccc2N2CCCC2)cc1 | ? | ? | 45µM* | -25 | -5%[11.4 µM] | -8
O=C1C(Cl)=C(NCc2cccnc2)C(=O)c2ccccc21 | 50µM* | -8% | ? | -17 | -36% | ?
CC1CC=CC2C1C(=O)N(Cc1ccccc1)C2c1ccc(-c2cc3ccccc3s2)cc1F (centres undefined) | · | 30% | · | · | -6% | ·
Cc1csc(NC(=O)c2cccnc2)n1 | 10% | 35% | 18% | 3 | -9% | ·
CNC(=S)N(CCc1c(C)[nH]c2ccc(F)cc12)Cc1ccco1 | ? | -13% | 71µM* | -16 | ? | -5
c1ccc(C[n+]2c(-c3ccccc3)csc2Nc2ccccc2)cc1 | 7.9µM* | 25µM* | 11µM* | -8 | ? | 0
CN(C)S(=O)(=O)c1cccc(NC(=O)c2ccc3c(c2)S(=O)(=O)N=C2CCCCCN23)c1 | -32% | · | 32µM* | · | · | ·
COc1cc(/C=N/N(C)c2ccccc2)ccc1O | 45µM* | ? | 14µM* | ? | 56µM* | ?
COc1ccc(CNc2nc(SCc3ccc(Cl)cc3)nc3ccccc23)cc1 | -1% | 29% | -5%[59 µM] | · | -12% | ·
CC1(C)Cc2c(C#N)c(SCc3ccccc3)nc(N3CCOCC3)c2CO1 | 3% | 20% | -32%[0.0925 µM] | 2 | -8% | -4
NC(=O)c1ccccc1OCC(=O)N1CCC(Cc2ccccc2)CC1 | -4% | 41% | 1%[12.7 µM] | 3 | -9% | 1
CN(C)CCCn1c(=S)[nH]c2ccccc2c1=O | -5% | 4% | 50µM* | -4 | 0% | -6
SMILES | BAZ2B inh | HP1b binding inh | G9a block | Six1-Eya2 blk | JMJD2A Tudor inh | CtBP-E1A inh
CCc1noc(C)c1C(=O)N(C)CC(=O)Nc1ccc(OC)cc1 | 0% | 43% | -21%[59 µM] | -3 | 3% | 1
COc1ccc(N2CCN(C(=O)CS(=O)(=O)c3cccc4nsnc34)CC2)cc1 | 15% | 7%[57 µM] | 57%[59 µM] | · | -27% | ·
Cc1ccc(C)c(NC(=S)NCCc2c[nH]c3ccccc23)c1 | 45µM* | ? | ? | -24 | ? | ?
COc1ccc(NC2CCCN(C(=O)c3cn(C)c4ccccc34)C2)cc1 (centres undefined) | ? | -11% | 18µM* | -10 | -26% | -10
COc1ccc(-n2nnnc2C2(C)CCC(=O)N2Cc2ccccc2)cc1 (centres undefined) | · | · | · | 4 | · | 1
COc1ccc(/C=C\C(=O)CC(O)(c2ccccc2)C(F)(F)F)cc1 (centres undefined) | -4% | 36% | -6% | 2 | -7% | 0
Brc1ccccc1OCCN1CCOCC1 | ? | ? | 25µM* | -2 | 3.2µM* | 4
Cn1c(-c2ccccc2)cnc1N | ? | 24% | 14% | ? | ? | ?
C(=N\N1CCN(C(c2ccccc2)c2ccccc2)CC1)/c1ccc2c(c1)OCO2 | ? | ? | ? | 0 | 22µM* | 4
O=C(CCC1CCCN(C(=O)CCC(F)(F)F)C1)NCc1ccc(F)c(F)c1 (centres undefined) | -24% | 45% | -3% | 9 | -5%[57.1 µM] | 2
COc1ccc(NC(=O)c2ccc3c(SCC(=O)O)c4c(nc3c2)CCCC4)cc1Cl | -34% | · | ? | · | · | ·
OC(C#CCCN1CCCCC1)(c1ccccc1)c1ccccc1 | 0% | 20% | · | 2 | -17% | -1
CCOC(=O)N1CCN(C(=S)NC(=O)c2ccc(F)cc2)CC1 | ? | 2% | 28µM* | 3 | -17% | 3
CC(=O)c1sc(NC(=O)c2c(-c3ccccc3)c(-c3ccccc3)nn(C)c2=O)nc1C | 2% | 35% | -4%[59 µM] | · | -12% | ·
